Results: PubChem BioAssay AID527 (NMMLSC, 2006)
Hit rate of the full screen: of about 24,000 compounds, about 65 (0.3%) were called active.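 The calls were made as follows: active = share of bacteria positive for the green fluorescent reporter and its mean brightness both inhibited by 50% or more; inactive = the rest, inconclusive results apart.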 The sample as a whole holds a higher share of actives than the screen did.

Experiment: blockers of AIP-driven agr signalling in S. aureus – RNAIII-GFP reporter, flow cytometry, primary screen (AID 527);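 also: 0% = AIP-stimulated control and 100% = unstimulated bacteria without AIP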
Conditions: S. aureus RN6390 RNAIII-GFP reporter, AIP-induced, flow cytometry 3 h, at 2 µM, stronger effect = higher value
[1] = measured here: inhibition of GFP MFI

CCOc1cc(/C=N/n2cnnc2)c(Br)cc1O
inhibition: -1.6% (inactive) | inhibition [1]: -8.8%

Cc1ccccc1NC(=O)c1ccccc1
inhibition: -2.3% (inactive) | inhibition [1]: -11.3%

CNC(=O)NCCN1CCCC1=O
inhibition: 7.2% (inactive) | inhibition [1]: 22.5%

O=C(CSc1nnc(-c2c[nH]c3ccccc23)n1-c1ccc(F)cc1)NCc1ccco1
inhibition: -0.1% (inactive) | inhibition [1]: 3.9%

CCN(CC)S(=O)(=O)c1ccc2[nH]cc(C(=O)NCCc3ccccc3)c(=O)c2c1
inhibition: -0.1% (inactive) | inhibition [1]: -2.7%

COc1cc2[nH]c(=S)n(Cc3ccc(C)o3)c(=O)c2cc1OC
inhibition: 2% (inactive) | inhibition [1]: 9.8%

Cc1cccc(CC(=O)Nc2c3c(nn2-c2cccc(Cl)c2)CS(=O)C3)c1 (stereo unspecified)
inhibition: 1.2% (inactive) | inhibition [1]: 3.3%

CCCNC(=O)Nc1ccccc1C(=O)Nc1ccc(OC)cc1
inhibition: 1.7% (inactive) | inhibition [1]: 13.6%

Cc1ccc(C)c(N2CCN(C(=O)CCCCn3c(=O)[nH]c4ccccc4c3=O)CC2)c1
inhibition: 71.2% (active) | inhibition [1]: 71.1%

COc1ccc(NC(=O)c2c(SC)nsc2SC)cc1
inhibition: 67.4% (active) | inhibition [1]: 74.3%

CCOC(=O)N1CCC(NC(=O)c2ccc3nc(N4CCOCC4)sc3c2)CC1
inhibition: -5.4% (inactive) | inhibition [1]: -36.9%

Cc1ccc(CNC(=O)C2CCCN(S(C)(=O)=O)C2)cc1 (stereo unspecified)
inhibition: 0.6% (inactive) | inhibition [1]: 10%

CC(=O)Oc1cc2c(C(=O)NCCN3CCOCC3)c(C)oc2c2ccccc12
inhibition: -5.9% (inactive) | inhibition [1]: -9.9%

O=C(O)Cc1ccc(-c2ccccc2)cc1
inhibition: -0.8% (inactive) | inhibition [1]: 3.1%

CC1CCCCC1NC(=O)CCS(=O)(=O)c1cccc2nonc12 (stereo unspecified)
inhibition: 4% (inactive) | inhibition [1]: 22.1%

Clc1ccc(Cc2nn3c(-c4ccncc4)nnc3s2)cc1
inhibition: 0.3% (inactive) | inhibition [1]: 5.4%

COc1cccc(N(C(=O)c2ccn[nH]2)C2(C(=O)Nc3c(C)cccc3C)CCCCC2)c1
inhibition: 5.5% (inactive) | inhibition [1]: -8%

COc1ccc(OC)c(NC(=O)CCN2CCC(C)CC2)c1
inhibition: -0.7% (inactive) | inhibition [1]: -21.9%

CCOC(=O)CSC1=C(C#N)C(c2sccc2C)CC(=O)N1 (stereo unspecified)
inhibition: -0.9% (inactive) | inhibition [1]: -28.9%

CN(C)/C=C1\C=C(c2ccccc2)OC1=O
inhibition: 0.4% (inactive) | inhibition [1]: 1.9%

C=CCSc1nnc(Cn2c(=O)sc3ccccc32)n1C
inhibition: 24.2% (inactive) | inhibition [1]: 43.3%

CC(C)OCCCNC(=O)CNC(=O)c1cccs1
inhibition: -1.5% (inactive) | inhibition [1]: -15.3%

O=C(NC1=NCCS1)[C@H](Cc1ccccc1)N1C(=O)c2ccccc2C1=O
inhibition: -2% (inactive) | inhibition [1]: -7.9%
